# Compounds with a hit are over-represented: about 7.5% of the library has one in this group of screens.
# NPC1 promoter act = qHTS Assay for NPC1 Promoter Activators; Huh7 NPC1 promoter luciferase reporter, 24 h; Potency, µM (top dose mostly 9.22 µM), inactives show top-dose activation, most hits filed as activators; hit rate 2.4% among 320,000; also: % of control where 0% means no effect; nearly all actives have a fitted effect of over 60% in size
#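 NPC1 promoter–luciferase Huh7 cells; 24 h compound; luminescence.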
# FLuc counter = qHTS profiling assay for firefly luciferase inhibitor/activator using purifed enzyme and Km concentrations of substrates (counterscreen for miR-21 project); Luciferin 4-monooxygenase (Photinus pyralis), P08659; purified FLuc, Km substrates, luminescence inhibition; Potency, µM (series often up to 57.5 µM), without a hit: top-dose activity change, negative = inhibition, usual class: inhibitors; hit rate 6.9% among 360,000; AID 588342, 2011;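 also: plate controls were vehicle for no effect and reference inhibitor for full effect; nearly all actives have a fitted effect of over 55% in size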
# Target sequence (P08659 whole entry, looked up): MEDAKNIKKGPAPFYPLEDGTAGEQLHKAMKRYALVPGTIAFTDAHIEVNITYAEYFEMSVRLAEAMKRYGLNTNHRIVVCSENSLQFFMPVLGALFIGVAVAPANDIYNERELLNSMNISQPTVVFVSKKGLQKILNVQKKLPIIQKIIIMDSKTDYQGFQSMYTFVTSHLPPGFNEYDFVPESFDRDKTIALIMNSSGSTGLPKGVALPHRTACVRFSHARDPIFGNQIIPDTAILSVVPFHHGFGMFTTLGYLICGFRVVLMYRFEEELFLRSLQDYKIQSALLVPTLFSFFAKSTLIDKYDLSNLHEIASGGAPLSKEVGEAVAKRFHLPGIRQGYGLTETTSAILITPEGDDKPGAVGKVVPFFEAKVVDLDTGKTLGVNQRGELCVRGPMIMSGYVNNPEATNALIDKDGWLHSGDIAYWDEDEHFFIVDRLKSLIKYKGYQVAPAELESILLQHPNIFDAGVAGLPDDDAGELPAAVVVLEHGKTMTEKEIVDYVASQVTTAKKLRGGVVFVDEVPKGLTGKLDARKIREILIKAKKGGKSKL
#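 Purified P. pyralis luciferase, 10 nM final, with Km-level 10 uM D-luciferin and 10 uM ATP in 50 mM Tris acetate pH 7.5, 10 mM Mg acetate, 0.01% Tween-20, 0.05% BSA; 6-point qHTS titration about 60 µM downward; luminescence read.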
# Rab9 prom act = qHTS Assay for Rab9 Promoter Activators. Potency, µM (series often up to 9.22 µM), without a hit: at the top dose activation, negative = inhibition, hits mostly activators. hit rate 2.8% among 320,000. Huh7 Rab9 promoter-luciferase reporter, luminescence, 24 h; also: % of control where 0% means no effect; nearly all actives have a fitted effect of over 60% in size
#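 Using Huh7 cells stably transfected with Rab9 promoter–luciferase, compounds were incubated 24 h at 37 °C, 5% CO2; luciferase luminescence was read 10 min after reagent addition.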
# ELG1 genotoxic = qHTS screen for small molecules that induce genotoxicity in human embryonic kidney (HEK293T) cells expressing luciferase-tagged ELG1; HEK293T ELG1-luciferase reporter, luminescence, 16 h; Potency, µM (top dose mostly 46 µM), for the others: top-dose activity change, positive = activation, actives largely listed as activators; hit rate 1.3% among 330,000; AID 504466, 2011; also: % of control where 0% means no effect; nearly all actives have a fitted effect of over 60% in size
#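 Quantitative HTS format in 1536-well plates. HEK293T ELG1-luciferase reporter cells receive test compound and are incubated 16 hr at 37 °C, 5% CO2; ONE-Glo added, 30 min room temperature, then luminescence read.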
# SMN2 splice up = qHTS Assay for Enhancers of SMN2 Splice Variant Expression | AID 1458, 2008 | Potency, µM (top dose mostly 46.1 µM), inactives show top-dose activity change, positive = activation, usual class: activators | hit rate 2.8% among 210,000 | HEK293 SMN2-luciferase splicing reporter, luminescence, 30-36 h; also: % of control where 0% means no effect; nearly all actives have a fitted effect of over 55% in size
#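 qHTS luciferase splicing reporter: luminescence rises when SMN2 exon 7 is included in transfected HEK293 cells. Compound exposure lasted 30-36 h at 37C, with 4.5 mM final sodium butyrate as control, followed by a ONE-Glo read.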
# Numbers without * were called inactive; u = inconclusive; x = no result shown; [ ] = another dose, or the depositor's remark. Calls follow the shape of the dose curve; as a rule, active = well fitted curve in the direction sought with a large enough effect; inconclusive = small, poorly fitted or top-dose-only effect, or another doubt; inactive = no such curve, though single readings can be large; an effect the other way counts as inactive or inconclusive. Potency is read from the fitted curve at half-maximal effect.
SMILES,NPC1 promoter act,FLuc counter,Rab9 prom act,ELG1 genotoxic,SMN2 splice up
CCN(CC)c1ccc(NC(=O)c2cccnc2)c(C)c1,-0.3%,-1.4%,3.4%,0.4%,8.3%
Cc1cccc(OCCN2C(=O)C(=O)c3cc(C)ccc32)c1,-11.1%,12µM*,-17.7%,u,-9.4%
Cc1ccc(N(CC(=O)NCc2ccc(Cl)cc2)S(C)(=O)=O)cc1,0.5%,-3.1%,0.6%,3.4%,x
Clc1ccc(-c2nnc3sc(-c4ccccn4)nn23)cc1,-5.4%,-0.6%,1.6%,0.6%,-0.9%
COc1cc(NC(=O)NCC2CCN(Cc3ccccc3Cl)CC2)cc(OC)c1OC,-8.9%,-3.9%,0.4%[1.84 µM],3.2%,3.1%
O=C(NN1C(=O)c2ccccc2NC1c1ccoc1)c1ccc([N+](=O)[O-])cc1 (stereo not given),0.4%,0.0%,12.3%,14.2%,-15.3%
CCOC(=O)/C(C#N)=C/c1ccc(SC)cc1,8.8%,13.5µM*,-2.8%,4.1%,-24.1%
O=C(c1cc(-c2ccc3c(c2)OCO3)on1)N1CCN(c2ccc(F)cc2)CC1,-2.0%,15.1µM*,4.3%,-0.3%,-16.9%
c1ccc(-c2nc3ccccc3[nH]2)nc1,3.98µM*,12µM*,2.82µM*,u,3.16µM*
Cc1nc2c(ccc3nc(NC(=O)c4ccc5c(c4)OCCO5)sc32)s1,0.316µM*,0.213µM*,0.708µM*,u,u
Cc1ccc(C(=O)NNC(=O)c2nn(-c3ccc(F)cc3)ccc2=O)cc1,-1.3%,15.1µM*,-6.2%,1.4%,x
O=C(Nc1cccc(C(=O)O)c1)/C(=C\c1ccccc1)NC(=O)c1ccccc1,-1.3%,-10.1%,u,-1.6%,-2.2%
C/C(=N\NC(=O)c1ccccc1O)c1cccc(NC(=O)c2ccccc2)c1,25.0%,10.7µM*,11.1%,2.1%,x
Cn1cc(C(=O)c2ccccc2)cc1-c1nc2ccccc2n1C,-0.3%,-9.9%,-5.6%,-16.8%,-10.3%
Cc1ccc(/C(N)=N/OC(=O)CCc2ccccc2)cc1,21.3%,15.1µM*,9.3%,u,x
Cc1ccc(C2=CC(c3ccc(N(C)C)cc3)n3nnnc3N2)cc1 (stereo not given),-3.7%,-3.0%,10.2%,1.1%,-14.2%
CCC(=O)Nc1ccc(C(=O)N/N=C/c2c(C)[nH]c3ccccc23)cc1,-0.5%,21.3µM*,0.0%,10.6%,6.0%
COc1ccccc1C(=O)Nc1nc(-c2ccccc2)ns1,x,u,x,x,9.0%
COc1ccc(-c2cc(CCCC(=O)NCc3ccccn3)no2)cc1,12.7%,8.49µM*,11.9%,9.9%,-34.5%
Nc1nc(-c2ccccn2)nc(N)c1Cc1ccc(Cl)cc1Cl,-31.5%,u,-19.3%,2.7%,-73.3%
CCC1(C)OC(=O)N2CCc3c(C)[nH]c4c(C)ccc(c34)C21C (stereo not given),-5.6%,2.1%,-3.7%,-10.8%,-17.3%
CCCCN1C(=O)C(=O)N(c2ccccc2)C1=S,3.16µM*,12µM*,3.55µM*,u,11.2µM*
O=C(c1ccc(CS(=O)Cc2ccccc2Cl)o1)N1CCN(c2cccc(Cl)c2)CC1 (stereo not given),-1.1%,0.8%,2.2%,-9.8%,x
COC(=O)CSc1ccc(-c2nc3ccc(C)cc3[nH]2)cn1,-0.3%,2.69µM*,-1.5%,u,2.0%
Oc1ccc(Nc2nnc(-c3ccc(O)cc3)c3ccccc23)cc1,-7.7%,4.2%,-2.1%,15.9%,16.7%
SMILES,NPC1 promoter act,FLuc counter,Rab9 prom act,ELG1 genotoxic,SMN2 splice up
Nc1ncnc2c1ncn2CCN1CCOCC1,-1.2%,-6.1%,17.8%,-9.9%,7.2%
COc1ccc(NC(=O)c2ccc(-c3ccc(OC)cc3)s2)cc1,-5.9%,-0.8%,3.3%,9.3%,10µM*
Cc1cc(C)c(C(=O)CSc2nnc(N)s2)c(C)c1,-2.4%,-6.4%,-36.6%,-0.3%,17.5%
COc1ccc(NC(=O)c2cc(-c3cc(OC)c(OC)c(OC)c3)nc3ccccc23)cc1OC,3.8%,u,2.8%,-7.1%,x
COc1ccc(C(=O)CNc2ccc(C)cc2C)cc1,22.8%,12µM*,36.4%,11.8%,x
Cc1cc(C(=O)CN2C(=O)c3cccc(N)c3C2=O)c(C)n1Cc1cccs1,1.26µM*,1.07µM*,1.12µM*,2.91µM*,8.91µM*
COC(=O)[C@@]1(Cc2ccc(OC)cc2)[C@H]2c3cc(C(=O)N(C)C)n(Cc4cccc5ccccc45)c3C[C@H]2CN1C(=O)c1ccccc1,x,x,x,x,-11.9%
